This is a sample that favours compounds with a hit; in the whole collection about 4.8% have one here.
S2 tox: viability counter-screen for ATXN expression inhibitors; hit rate 0.49% among 400,000; AID 651635; Potency, µM (doses to about 56.7 µM), actives largely listed as cytotoxic; S2 cells (HEK-293 line with an ATXN2-luciferase reporter) viability, CellTiter-Fluor protease fluorescence, 24 h; note: potency is the fitted concentration of half-maximal effect; nearly all actives have a fitted effect of over 40% in size
ATXN2 expr inh: inhibitors of ATXN2 expression | HEK-293 ATXN2-luciferase reporter, luminescence, 24 h | Potency, µM (highest dose often 57 µM), for the others: top-dose activity change, negative = inhibition, usual class: inhibitors | hit rate 0.72% among 360,000; note: potency is the fitted concentration of half-maximal effect; % is set by controls: 0 for no effect and ±100 for the full control effect; nearly all actives have a fitted effect of over 55% in size
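qHTS (up to 57 uM final) was run with 24 h compound exposure of reporter cells at 37 °C. Each well was multiplexed: SteadyGlo luminescence measured ATXN2-luciferase expression after a fluorogenic Gly-Phe-AFC viability readout (25 uM final).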
DRD3 antagonist: D3 dopamine receptor (human) antagonism; max response, negative = inhibition, %; P35462; D3R cells, DiscoveRx beta-arrestin luminescence, antagonist mode; stronger effect = lower value; hit rate 2.5% among 360,000; in the data active = max response below about -50%; inconclusive = no clear call, values can overlap the other calls; note: % is set by controls: 0 for no effect and ±100 for the full control effect
Target sequence (P35462 whole entry, looked up): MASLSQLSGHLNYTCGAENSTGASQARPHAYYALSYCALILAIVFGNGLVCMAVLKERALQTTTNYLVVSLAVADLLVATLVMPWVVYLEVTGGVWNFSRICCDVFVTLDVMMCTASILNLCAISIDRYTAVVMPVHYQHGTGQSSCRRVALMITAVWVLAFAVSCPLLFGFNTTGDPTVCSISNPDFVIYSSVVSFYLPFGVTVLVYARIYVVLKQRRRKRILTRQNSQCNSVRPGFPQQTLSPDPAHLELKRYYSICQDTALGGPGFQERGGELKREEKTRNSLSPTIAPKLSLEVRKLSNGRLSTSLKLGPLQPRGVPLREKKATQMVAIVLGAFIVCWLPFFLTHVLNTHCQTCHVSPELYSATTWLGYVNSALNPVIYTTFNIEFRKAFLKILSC
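Cells plated overnight at 1500 cells/well, then exposed to library compounds with dopamine controls for 90 minutes at 37 degrees C. DiscoveRx reagent added for 30–60 minutes at room temperature; luminescence read, quantitative HTS format.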
DRD3 agonist: agonists of human D3 dopamine receptor | P35462 | AID 652048 | D3R DiscoveRx beta-arrestin cells, luminescence, 90 min | hit rate 0.58% among 410,000 | max activation, %; in the data active = max activation above about 30%; note: 0% is about no effect
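Agonist mode: compounds and dopamine controls were applied to plated cells for 90 min at 37 degrees C after an overnight attachment at 1500 cells/well. Luminescent read-out followed 30 - 60 minutes at room temperature with DiscoveRx detection reagent.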
TGFb SMAD3 inh: blocks TGF-b signaling; HepG2 CAGA-GFP TGF-b/SMAD3 reporter, GFP fluorescence, 18 h; TGF-beta stimulated, 500 pg/mL final; Potency, µM (series often up to 46.1 µM), inactives show top-dose activity, negative = inhibition, most hits filed as inhibitors; hit rate 1.2% among 410,000; note: potency is the fitted concentration of half-maximal effect; % is set by controls: 0 for no effect and ±100 for the full control effect; nearly all actives have a fitted effect of over 65% in size
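Smad-responsive CAGA-GFP expression was quantified in HEPG2 cells exposed to compounds and 500 pg/mL final TGF-beta for 18 h at 37 degrees C; unstimulated wells defined full inhibition.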
HepG2 tox-1: kills HepG2 cells in TGF-b inhibitor counter-screen. HepG2 CAGA-GFP viability, ATP luminescence, 18 h. Potency, µM (series often up to 46.1 µM), without a hit: at the highest dose activity change, negative = cytotoxicity, actives largely listed as cytotoxic. hit rate 0.76% among 410,000; note: potency is the fitted concentration of half-maximal effect
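CellTiter-Glo luminescence gave cytotoxicity after 18 hours at 37 degrees C. The cells were HepG2 CAGA-GFP in 1% FBS DMEM, stimulated with 500 pg/mL TGF-beta after compound addition. %Activity was normalised to no-cell wells (complete cell-killing) and DMSO (no toxicity), and curves were fitted and classified.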
TGFb CAGA inh: confirmation of TGF-b signaling inhibitors in HepG2 reporter cells; Potency, µM (highest dose often 46.1 µM), without a hit: at the top dose activity, negative = inhibition, most hits filed as inhibitors; HepG2 CAGA-GFP TGF-b reporter, GFP fluorescence, 18 h; cells stimulated with TGF-beta, 500 pg/mL; hit rate 63% among 1,600; shares compounds with TGFb SMAD3 inh; note: potency is the fitted concentration of half-maximal effect; % is set by controls: 0 for no effect and ±100 for the full control effect; nearly all actives have a fitted effect of over 65% in size
HepG2 tox-2: toxic to HepG2 cells in TGF-b counterscreen; shares compounds with TGFb SMAD3 inh; HepG2 CAGA-GFP viability, ATP luminescence, 18 h; cells stimulated with TGF-beta, 500 pg/mL; Potency, µM (series often up to 46.1 µM), inactives show top-dose activity, negative = cytotoxicity, actives largely listed as inhibitors; hit rate 27% among 1,600; note: potency is the fitted concentration of half-maximal effect; % is set by controls: 0 for no effect and ±100 for the full control effect; nearly all actives have a fitted effect of over 70% in size
CCL64 TGFb inh: TGF-b inhibition, CCL64 orthogonal assay. Potency, µM (highest dose often 46.1 µM), for inactives: at the top dose activity, negative = inhibition, usual class: inhibitors. CCL64 CAGA-GFP reporter, TGF-b stimulated, GFP fluorescence, 18 h. hit rate 41% among 1,600. shares compounds with TGFb SMAD3 inh; note: potency is the fitted concentration of half-maximal effect; nearly all actives have a fitted effect of over 65% in size
TGFb COP inh: validation of TGF-b inhibitors in HepG2 COP promoter reporter; hit rate 3% among 1,600; shares compounds with TGFb SMAD3 inh; HepG2 COP-GFP TGF-b reporter, GFP fluorescence, 18 h; cells stimulated by added recombinant TGF-beta; AID 720537; Potency, µM (series often up to 46.1 µM), inactives show at the highest dose activity, negative = inhibition, usual class: inhibitors; note: potency is the fitted concentration of half-maximal effect; nearly all actives have a fitted effect of over 70% in size
* marks the source's active call; other numbers are inactive results; i = inactive; ? = inconclusive; nt = no result shown. Unless noted, calls come from the whole dose curve; as a rule, active = well fitted curve in the direction sought with a large enough effect; inconclusive = small, poorly fitted or top-dose-only effect, or another doubt; inactive = no such curve, though single readings can be large; an effect the other way counts as inactive or inconclusive.

SMILES	S2 tox	ATXN2 expr inh	DRD3 antagonist	DRD3 agonist	TGFb SMAD3 inh	HepG2 tox-1	TGFb CAGA inh	HepG2 tox-2	CCL64 TGFb inh	TGFb COP inh
COc1cc(/C=C/C(=O)c2ccc([N+](=O)[O-])o2)ccc1O	3.55µM*	?	-98.0*	-31.4	1.12µM*	-44.5%	4.11µM*	8.2µM*	2.91µM*	?
CCOC(=O)C1=CCN(S(=O)(=O)c2ccc(C)cc2)C1c1ccccc1 (configuration not stated)	?	-20.0%	-9.8	-1.2	7.5%	-29.0%	nt	nt	nt	nt
Cc1ccc(Nc2nc3nonc3nc2Nc2cccc(C(F)(F)F)c2)cc1Cl	nt	nt	nt	-18.8	?	-50.7%	nt	nt	nt	nt
O=C(CNC(=S)N(Cc1ccccc1)Cc1ccccc1F)NCc1ccc(Cl)cc1	i	-29.2%	10.2	-0.4	12.6µM*	0.1%	13µM*	?	?	17.4%
CC(Nc1nc(-c2ccc(Cl)cc2)cs1)c1nc2cc(Cl)c(N3CCCCC3)cc2n1CCOCCO (configuration not stated)	?	?	0.0	15.4	20µM*	-30.0%	?	?	18.4µM*	70.7%
Cc1ccc(SC(C)C(=O)NCc2ccncc2)cc1 (configuration not stated)	i	4.8%	-59.1*	-7.2	?	-28.2%	?	2.9%	14.5%	-8.1%
COc1ccc(NC(=O)N2CCC(C(=O)c3ccc(F)cc3)CC2)cc1	i	-0.9%	10.5	16.3	0.6%	-19.2%	nt	nt	nt	nt
CCCCCCCNC(=O)C1(CC2CC(c3ccc(Cl)cc3)=NO2)CCN(C(=O)Cc2ccc(F)cc2)CC1 (configuration not stated)	i	0.2%	29.2	4.5	0.4%	-4.3%	nt	nt	nt	nt
CNC(=S)N/N=C/c1cc(C)n(-c2ccc(Cl)c(Cl)c2)c1C	i	0.3%	?	-4.8	12.6µM*	-3.1%	20.6µM*	?	?	33.7%
Cc1nc2cc(NC(=O)[C@@H]3C[C@@H](Sc4ccccn4)CN3Cc3ccccc3F)ccc2s1	i	nt	nt	nt	nt	nt	nt	nt	nt	nt
CNc1nc(NCc2ccc(C)cc2C)c2sccc2n1	?	?	13.4	-6.4	11.2µM*	-6.6%	16.4µM*	?	?	68.5%
NC(=O)c1cccc(-c2ccnc3c2CC(C(=O)Nc2cccc(C(F)(F)F)c2)O3)c1 (configuration not stated)	i	?	-14.4	-0.4	12.6µM*	-27.2%	20.6µM*	-27.8%	7.2%	30.8%
CCCn1c(C(C)Nc2nc(-c3ccc(C)cc3)cs2)nc2ccccc21 (configuration not stated)	?	-14.6%	5.2	-14.7	11.2µM*	-16.5%	?	?	?	42.7%
COc1ccc(-c2nc3scc(CCNS(=O)(=O)c4ccc5c(c4)OCCO5)n3n2)cc1	nt	nt	nt	10.2	0.0%	-11.0%	nt	nt	nt	nt
CCc1nc(OCc2ccco2)c2sc3nc4c(cc3c2n1)COC(C)(C)C4	i	38.9%	0.0	3.9	?	-11.4%	?	-16.0%	-1.2%	18.7%
Cc1nnc(SC(=O)N2c3ccccc3Sc3ccccc32)s1	nt	25.1µM*	?	-16.4	7.08µM*	-104.1%	11.6µM*	14.6µM*	3.26µM*	?
COCCNc1oc(/C=C/c2ccc(F)cc2)nc1C#N	nt	nt	nt	-7.3	nt	0.6%	nt	nt	nt	nt
Cn1c(C(=O)N2CCC(C(=O)N3CCN(Cc4ccc5c(c4)OCO5)CC3)CC2)cc2sccc21	i	-16.4%	0.0	-9.1	6.1%	-37.4%	nt	nt	nt	nt
COc1cc(-c2ccc(Cl)cn2)cc2c1OCCN(S(=O)(=O)C[C@]13CC[C@H](CC1=O)C3(C)C)C2	i	nt	nt	nt	nt	nt	nt	nt	nt	nt
COc1ccc(N2CCN(C(=O)c3cc4c(=O)n(Cc5cccs5)ccc4nc3C)CC2)cc1	nt	nt	nt	-9.9	-35.1%	-11.2%	nt	nt	nt	nt
COc1ccc(CNC(=O)[C@@H]2CCCN2C(=O)[C@@H]2Cc3ccccc3CN2C(=O)OC(C)(C)C)cc1	i	1.5%	-12.1	8.8	11.2µM*	-6.9%	13µM*	-16.9%	11.8%	-6.2%
CCOC(=O)N(C)c1c(CC)nc2c(OCCC3CCCCC3)cccn12	?	?	?	-24.0	?	-51.3%	nt	nt	nt	nt
O=C(OC(C(=O)Nc1cc(Cl)cc(Cl)c1)c1ccccc1)C1=COCCO1 (configuration not stated)	?	-11.9%	19.0	1.8	15.8µM*	-14.1%	?	?	18.4µM*	43.5%
COc1ccc(NC(=O)c2cc3c(s2)-c2c(C)cccc2OC3)c(OC)c1	i	-20.6%	nt	-5.4	-1.7%	-14.2%	nt	nt	nt	nt
CC(=O)Nc1ccc(S(=O)(=O)N2CCN(CC(O)COc3ccc4ccccc4c3)CC2)cc1 (configuration not stated)	?	?	7.7	-9.9	?	-18.0%	25.9µM*	-29.2%	-2.5%	6.7%
C[C@H]1C[C@H]2[C@@H]3CCC4=CC(=O)C=C[C@]4(C)[C@H]3C(=O)C[C@]2(C)[C@@]1(O)C(=O)CO	i	-0.3%	nt	0.8	nt	nt	nt	nt	nt	nt
O=C(CCCc1ccccc1)NC1CC(=O)N(c2ccc(Cl)cc2)C1 (configuration not stated)	nt	nt	nt	-17.2	?	-21.7%	nt	nt	nt	nt
O=C(N/N=C/c1ccc(-c2ccccc2[N+](=O)[O-])o1)c1cncc(Br)c1	i	-6.3%	-21.9	3.7	-6.4%	-24.3%	nt	nt	nt	nt
